Assay results reported in the supplement of paper PMC11732987, “Enantioselective OTUD7B fragment discovery through chemoproteomics screening and high-throughput optimisation” (Communications Chemistry, 2025).
A number with no mark means an inactive call.

Assays:
Assay in all cases: log2 ratio of Biotin-Ahx-Ub-VS probe labelling (fragment/DMSO); higher = less target engagement (more negative = stronger competition), active = hit call of the paper (q ≤ 0.05, log2 ratio ≤ -1)
Details in all cases: compound concentration: 200 uM; treatment time: 3 h
ALG13 = target: T1, ALG13 (UniProt Q9NP73)
T1 sequence (whole entry): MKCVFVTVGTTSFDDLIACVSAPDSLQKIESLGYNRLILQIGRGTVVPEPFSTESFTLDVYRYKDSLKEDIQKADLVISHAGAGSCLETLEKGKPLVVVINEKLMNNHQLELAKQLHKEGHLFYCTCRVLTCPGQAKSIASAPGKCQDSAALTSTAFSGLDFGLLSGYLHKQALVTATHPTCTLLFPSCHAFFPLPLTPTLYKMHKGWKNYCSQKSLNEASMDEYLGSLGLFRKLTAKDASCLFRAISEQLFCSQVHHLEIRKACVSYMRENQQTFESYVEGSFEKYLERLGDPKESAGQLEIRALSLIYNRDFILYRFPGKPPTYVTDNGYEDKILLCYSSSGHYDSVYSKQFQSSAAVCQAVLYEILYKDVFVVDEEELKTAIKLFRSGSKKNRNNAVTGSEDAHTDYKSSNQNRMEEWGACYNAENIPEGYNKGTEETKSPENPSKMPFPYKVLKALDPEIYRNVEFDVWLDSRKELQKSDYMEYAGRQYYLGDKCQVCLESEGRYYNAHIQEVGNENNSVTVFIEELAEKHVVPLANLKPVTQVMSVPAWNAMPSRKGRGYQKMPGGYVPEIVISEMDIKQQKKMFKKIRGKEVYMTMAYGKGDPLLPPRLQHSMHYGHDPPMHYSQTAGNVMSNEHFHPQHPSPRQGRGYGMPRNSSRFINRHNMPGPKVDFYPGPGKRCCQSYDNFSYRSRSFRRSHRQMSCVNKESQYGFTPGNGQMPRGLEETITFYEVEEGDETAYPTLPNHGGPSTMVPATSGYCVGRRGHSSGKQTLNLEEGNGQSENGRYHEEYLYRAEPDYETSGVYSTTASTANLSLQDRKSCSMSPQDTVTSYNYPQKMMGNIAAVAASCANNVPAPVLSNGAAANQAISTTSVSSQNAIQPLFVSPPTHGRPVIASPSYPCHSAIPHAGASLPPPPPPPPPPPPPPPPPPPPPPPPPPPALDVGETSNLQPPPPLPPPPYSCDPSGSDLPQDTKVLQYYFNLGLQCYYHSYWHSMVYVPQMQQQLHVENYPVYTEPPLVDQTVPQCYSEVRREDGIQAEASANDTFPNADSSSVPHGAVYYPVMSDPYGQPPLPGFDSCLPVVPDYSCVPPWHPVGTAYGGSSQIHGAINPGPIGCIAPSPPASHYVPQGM
Method in brief: (§1)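 Triplicate samples of HEK293T lysate, 495 µg each, received fragment at 200 µM or vehicle for 3 h, followed by Biotin-Ahx-Ub-VS (0.5 µM final) for 1 h. After NeutrAvidin enrichment of labelled DUBs and LysC/trypsin digestion, peptides were run by diaPASEF LC-MS/MS. The values are average log2 fragment/vehicle ratios from global-median-normalised Spectronaut label-free quantities, tested by unpaired t-test on proteins having ≥2 unique peptides.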

ATXN3 = ATXN3 (UniProt P54252)
Method in brief: as §1

BAP1 = target: T2, BAP1 (UniProt Q92560)
T2 sequence (whole entry): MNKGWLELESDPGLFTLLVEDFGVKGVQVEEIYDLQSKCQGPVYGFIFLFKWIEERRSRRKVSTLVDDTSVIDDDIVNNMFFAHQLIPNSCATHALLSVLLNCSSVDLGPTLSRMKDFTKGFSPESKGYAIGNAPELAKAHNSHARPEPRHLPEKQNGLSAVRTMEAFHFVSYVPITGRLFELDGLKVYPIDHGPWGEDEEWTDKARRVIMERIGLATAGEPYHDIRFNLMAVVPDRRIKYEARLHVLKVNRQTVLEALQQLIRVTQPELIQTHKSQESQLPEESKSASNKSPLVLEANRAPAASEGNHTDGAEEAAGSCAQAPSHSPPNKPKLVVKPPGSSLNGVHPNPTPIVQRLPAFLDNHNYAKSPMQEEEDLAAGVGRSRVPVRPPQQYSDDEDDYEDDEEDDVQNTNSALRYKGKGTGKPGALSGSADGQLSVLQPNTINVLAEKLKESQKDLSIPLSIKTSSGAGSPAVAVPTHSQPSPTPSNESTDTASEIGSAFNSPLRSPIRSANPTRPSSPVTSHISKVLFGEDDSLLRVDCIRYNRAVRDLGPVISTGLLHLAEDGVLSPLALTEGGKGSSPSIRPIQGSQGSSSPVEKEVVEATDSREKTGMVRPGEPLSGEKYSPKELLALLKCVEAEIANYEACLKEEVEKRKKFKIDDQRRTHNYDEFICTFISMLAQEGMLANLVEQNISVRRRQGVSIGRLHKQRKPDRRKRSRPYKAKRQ
Method in brief: as §1

EIF3F = EIF3F (UniProt O00303)
Method in brief: as §1

EIF3H = EIF3H (UniProt O15372)
Method in brief: as §1

FAM105A = target: T3, FAM105A (UniProt Q9NUU6)
T3 sequence (whole entry): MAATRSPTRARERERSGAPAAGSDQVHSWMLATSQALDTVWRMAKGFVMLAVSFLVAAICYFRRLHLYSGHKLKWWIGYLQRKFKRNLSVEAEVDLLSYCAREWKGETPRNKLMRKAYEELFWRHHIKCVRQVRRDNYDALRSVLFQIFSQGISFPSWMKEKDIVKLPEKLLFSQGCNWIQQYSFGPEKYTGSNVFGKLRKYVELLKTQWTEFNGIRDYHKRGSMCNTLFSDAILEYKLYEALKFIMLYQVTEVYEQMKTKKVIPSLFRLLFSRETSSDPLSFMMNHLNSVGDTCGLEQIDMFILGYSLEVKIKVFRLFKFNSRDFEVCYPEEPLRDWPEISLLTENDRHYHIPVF
Method in brief: as §1

OTUB1 = OTUB1 (UniProt Q96FW1)
Method in brief: as §1

OTUD4 = target: T4, OTUD4 (UniProt Q01804)
T4 sequence (whole entry): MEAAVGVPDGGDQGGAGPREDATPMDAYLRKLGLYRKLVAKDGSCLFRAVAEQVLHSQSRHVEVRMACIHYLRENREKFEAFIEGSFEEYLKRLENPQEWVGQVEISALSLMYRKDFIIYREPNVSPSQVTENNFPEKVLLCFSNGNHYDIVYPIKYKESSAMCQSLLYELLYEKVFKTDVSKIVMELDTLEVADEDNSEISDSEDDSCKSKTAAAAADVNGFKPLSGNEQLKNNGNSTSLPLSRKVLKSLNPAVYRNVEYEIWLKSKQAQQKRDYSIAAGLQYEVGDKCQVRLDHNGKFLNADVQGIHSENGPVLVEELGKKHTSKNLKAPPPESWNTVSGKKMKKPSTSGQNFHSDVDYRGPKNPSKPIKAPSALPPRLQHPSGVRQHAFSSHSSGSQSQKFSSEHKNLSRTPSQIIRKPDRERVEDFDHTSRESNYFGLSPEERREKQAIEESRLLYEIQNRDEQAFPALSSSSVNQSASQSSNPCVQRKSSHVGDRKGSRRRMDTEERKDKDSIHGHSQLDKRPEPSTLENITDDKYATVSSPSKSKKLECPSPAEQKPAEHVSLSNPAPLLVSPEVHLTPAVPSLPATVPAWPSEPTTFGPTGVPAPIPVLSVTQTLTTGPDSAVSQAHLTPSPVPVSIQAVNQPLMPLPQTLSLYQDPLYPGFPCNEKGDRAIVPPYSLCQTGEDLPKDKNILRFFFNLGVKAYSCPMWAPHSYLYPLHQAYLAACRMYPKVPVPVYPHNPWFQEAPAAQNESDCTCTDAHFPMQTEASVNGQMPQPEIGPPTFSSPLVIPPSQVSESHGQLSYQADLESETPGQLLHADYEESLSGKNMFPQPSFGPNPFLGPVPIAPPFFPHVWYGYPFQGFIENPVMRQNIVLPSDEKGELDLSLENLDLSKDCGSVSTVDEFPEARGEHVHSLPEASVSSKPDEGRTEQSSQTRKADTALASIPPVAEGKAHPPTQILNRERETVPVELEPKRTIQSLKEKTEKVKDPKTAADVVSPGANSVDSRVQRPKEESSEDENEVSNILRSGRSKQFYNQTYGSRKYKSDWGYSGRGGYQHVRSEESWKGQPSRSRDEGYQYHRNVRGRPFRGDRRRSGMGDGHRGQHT
Method in brief: as §1

OTUD5 = target: T5, OTUD5 (UniProt Q96G74)
T5 sequence (whole entry): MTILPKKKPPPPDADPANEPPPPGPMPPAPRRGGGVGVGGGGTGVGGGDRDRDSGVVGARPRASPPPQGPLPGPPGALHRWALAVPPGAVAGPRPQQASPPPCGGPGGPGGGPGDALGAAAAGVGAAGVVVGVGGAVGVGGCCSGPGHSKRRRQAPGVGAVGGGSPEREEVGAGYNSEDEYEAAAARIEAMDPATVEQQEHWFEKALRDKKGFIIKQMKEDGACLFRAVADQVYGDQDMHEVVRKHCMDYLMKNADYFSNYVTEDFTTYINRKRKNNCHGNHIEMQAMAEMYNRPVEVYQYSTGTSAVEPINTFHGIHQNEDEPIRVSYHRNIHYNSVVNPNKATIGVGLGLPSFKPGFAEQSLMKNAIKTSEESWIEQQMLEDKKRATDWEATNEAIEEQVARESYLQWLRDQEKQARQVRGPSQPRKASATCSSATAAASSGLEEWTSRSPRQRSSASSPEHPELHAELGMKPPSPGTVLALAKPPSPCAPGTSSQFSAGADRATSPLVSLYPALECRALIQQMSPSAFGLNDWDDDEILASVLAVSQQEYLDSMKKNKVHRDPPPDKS
Method in brief: as §1

OTUB1, sequence (Q96FW1 whole entry): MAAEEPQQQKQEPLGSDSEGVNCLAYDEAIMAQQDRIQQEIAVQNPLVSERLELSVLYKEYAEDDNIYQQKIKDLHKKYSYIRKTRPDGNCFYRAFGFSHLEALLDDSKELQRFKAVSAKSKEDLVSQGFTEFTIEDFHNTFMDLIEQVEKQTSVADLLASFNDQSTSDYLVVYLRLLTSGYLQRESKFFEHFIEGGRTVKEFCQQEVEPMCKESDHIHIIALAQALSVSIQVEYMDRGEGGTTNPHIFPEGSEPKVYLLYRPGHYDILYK
ATXN3, sequence (P54252 whole entry): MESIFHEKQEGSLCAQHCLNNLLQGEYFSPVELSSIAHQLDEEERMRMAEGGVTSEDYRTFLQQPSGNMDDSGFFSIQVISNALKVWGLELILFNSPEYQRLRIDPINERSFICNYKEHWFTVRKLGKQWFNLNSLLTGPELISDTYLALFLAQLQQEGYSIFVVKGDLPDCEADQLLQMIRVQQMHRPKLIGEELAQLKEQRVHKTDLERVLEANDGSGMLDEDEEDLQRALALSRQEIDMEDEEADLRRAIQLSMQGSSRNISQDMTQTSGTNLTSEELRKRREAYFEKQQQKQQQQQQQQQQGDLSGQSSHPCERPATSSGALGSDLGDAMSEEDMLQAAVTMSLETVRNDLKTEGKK
EIF3F, sequence (O00303 whole entry): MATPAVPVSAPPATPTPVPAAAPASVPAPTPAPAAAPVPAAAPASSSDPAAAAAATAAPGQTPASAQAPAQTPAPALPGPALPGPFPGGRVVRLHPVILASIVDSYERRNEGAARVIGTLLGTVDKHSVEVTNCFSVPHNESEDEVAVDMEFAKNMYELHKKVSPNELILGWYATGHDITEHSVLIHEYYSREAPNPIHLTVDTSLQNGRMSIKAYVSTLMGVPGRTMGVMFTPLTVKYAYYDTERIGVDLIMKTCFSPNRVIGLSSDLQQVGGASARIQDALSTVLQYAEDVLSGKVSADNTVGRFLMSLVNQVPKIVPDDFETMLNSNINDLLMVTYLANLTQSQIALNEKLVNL
EIF3H, sequence (O15372 whole entry): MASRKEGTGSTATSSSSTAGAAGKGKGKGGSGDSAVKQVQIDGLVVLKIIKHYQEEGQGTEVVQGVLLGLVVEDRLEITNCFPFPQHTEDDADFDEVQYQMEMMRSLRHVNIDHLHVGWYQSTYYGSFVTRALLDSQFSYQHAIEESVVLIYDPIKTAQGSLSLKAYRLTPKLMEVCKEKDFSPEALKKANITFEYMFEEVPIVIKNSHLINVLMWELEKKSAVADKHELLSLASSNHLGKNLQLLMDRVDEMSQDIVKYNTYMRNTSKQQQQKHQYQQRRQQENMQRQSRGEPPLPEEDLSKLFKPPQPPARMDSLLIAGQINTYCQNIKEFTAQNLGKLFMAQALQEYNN

With `O=C(CCl)N1CCCCC12CCOCC2` the “log2 ratio of Biotin-Ahx-Ub-VS probe labelling” value (from here on “log2 ratio”) (ALG13) was 0.112, the “log2 ratio” value (ATXN3) was -0.355 and the “log2 ratio” value (BAP1) was -1.05 (active). The “log2 ratio” value (EIF3F) was -0.323, the “log2 ratio” value (EIF3H) was -0.162 and the “log2 ratio” value (FAM105A) was 0.208. The “log2 ratio” value (OTUB1) was -0.126, the “log2 ratio” value (OTUD4) was -0.484 and the “log2 ratio” value (OTUD5) was -0.461.

With `O=C(CCl)N(Cc1ccsc1)C1CC1` the “log2 ratio” value (ALG13) was 0.115, the “log2 ratio” value (ATXN3) was -0.173 and the “log2 ratio” value (BAP1) was -0.841. The “log2 ratio” value (EIF3F) was -0.0964, the “log2 ratio” value (EIF3H) was 0.0796 and the “log2 ratio” value (FAM105A) was -0.378. The “log2 ratio” value (OTUB1) was -0.191, the “log2 ratio” value (OTUD4) was -0.285 and the “log2 ratio” value (OTUD5) was -0.657.

`Cc1cccc(N2CCC(NC(=O)CCl)C2=O)c1` (configuration not stated) was tested, and the “log2 ratio” value (ALG13) was -0.354, the “log2 ratio” value (ATXN3) was -0.569 and the “log2 ratio” value (BAP1) was -4.17 (active). The “log2 ratio” value (EIF3F) was -0.331, the “log2 ratio” value (EIF3H) was 0.306 and the “log2 ratio” value (FAM105A) was 0.111. For the same compound, the “log2 ratio” value (OTUB1) was -0.325, the “log2 ratio” value (OTUD4) was -0.412 and the “log2 ratio” value (OTUD5) was -0.338.

With `N#Cc1ccc(Cl)cc1NC(=O)CCl` the “log2 ratio” value (ALG13) was -0.187, the “log2 ratio” value (ATXN3) was -0.113 and the “log2 ratio” value (BAP1) was -4.1 (active). The “log2 ratio” value (EIF3F) was -0.13, the “log2 ratio” value (EIF3H) was 0.269 and the “log2 ratio” value (FAM105A) was -0.217. The “log2 ratio” value (OTUB1) was -0.265, the “log2 ratio” value (OTUD4) was -1.18 (active) and the “log2 ratio” value (OTUD5) was -0.589.

For `CN1C(=O)c2ccc(NC(=O)CCl)cc2C1=O`, the “log2 ratio” value (ALG13) was 0.35, the “log2 ratio” value (ATXN3) was -0.464 and the “log2 ratio” value (BAP1) was -3.58 (active). The “log2 ratio” value (EIF3F) was -0.166, the “log2 ratio” value (EIF3H) was 0.319 and the “log2 ratio” value (FAM105A) was -0.33. The “log2 ratio” value (OTUB1) was 0.0722, the “log2 ratio” value (OTUD4) was -0.313 and the “log2 ratio” value (OTUD5) was -0.621.

For `CC(NC(=O)CCl)c1csc(-c2ccccc2)n1.Cl` (configuration not stated), the “log2 ratio” value (ALG13) was 0.0117, the “log2 ratio” value (ATXN3) was -0.556 and the “log2 ratio” value (BAP1) was -3.84 (active). The “log2 ratio” value (EIF3F) was -0.0347, the “log2 ratio” value (EIF3H) was -0.03 and the “log2 ratio” value (FAM105A) was 0.268. The “log2 ratio” value (OTUB1) was -0.0384, the “log2 ratio” value (OTUD4) was -1.31 (active) and the “log2 ratio” value (OTUD5) was -0.527.

With `CC(c1ccccc1)N(C)C(=O)CCl` (configuration not stated) the “log2 ratio” value (ALG13) was -0.0878, the “log2 ratio” value (ATXN3) was -0.667 and the “log2 ratio” value (BAP1) was -0.362. The “log2 ratio” value (EIF3F) was 0.107, the “log2 ratio” value (EIF3H) was 0.0952 and the “log2 ratio” value (FAM105A) was -0.093. For the same compound, the “log2 ratio” value (OTUB1) was 0.146, the “log2 ratio” value (OTUD4) was -0.0165 and the “log2 ratio” value (OTUD5) was -0.419.

With `Cl.Cn1ncc2c1CCCC2NC(=O)CCl` (configuration not stated) the “log2 ratio” value (ALG13) was 0.35, the “log2 ratio” value (ATXN3) was -0.16 and the “log2 ratio” value (BAP1) was -0.894. The “log2 ratio” value (EIF3F) was -0.378, the “log2 ratio” value (EIF3H) was 0.457 and the “log2 ratio” value (FAM105A) was 0.0219. For the same compound, the “log2 ratio” value (OTUB1) was -0.186, the “log2 ratio” value (OTUD4) was -1.75 (active) and the “log2 ratio” value (OTUD5) was -0.0276.
